Results on 15 molecules are retold here after the supplement of paper PMC6522484.

In assay [1] the test system is DLD1. In words: cell viability (CellTiter-Glo) relative to plate median (fraction of plate median); higher = more viable cells. Conditions: 5 µM; treatment time 24 h; reporter: 7TFP. An outline of the steps: (§1)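 Colorectal cancer cell lines stably carrying lentiviral TCF/Wnt firefly luciferase reporters (7TFP or TCF4/Wnt) were plated in 384-well plates and, 24 h later, given library compounds at a final 5 µM for 24 h. Firefly luciferase or CellTiterGlo luminescence was read on parallel plates with a Tecan F500 reader. Each well's signal was normalised to the plate median in webcellHTS2 (additive, without log transformation). Values are the mean of two independent replicates.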

In assay [2] the test system is HCT116. Described as above. The settings on record: 5 µM; treatment time 24 h; reporter: TCF4/Wnt. Put shortly: as §1
The test system of assay [3] is SW480. The description is as above. The settings on record: 5 µM; treatment time 24 h; reporter: 7TFP. Put shortly:
as §1

In assay [4] the test system is DLD1. Put plainly: TCF/Wnt firefly luciferase reporter signal relative to plate median (fraction of plate median); higher = higher Wnt reporter signal. The settings on record: 5 µM; treatment time 24 h; reporter: 7TFP. An outline of the steps:
as §1

The subject of assay [5] is SW480. Described as above. The settings on record: 5 µM; treatment time 24 h; reporter: 7TFP. Put shortly: as §1

± gives the standard deviation of the averaged measurements.

Take `O=C(O)c1c2ccccc2cc2ccccc12`: the cell viability in assay [1] came out at 0.959 ± 0.043; in assay [2] it was 1.02 ± 0.13; in assay [3], 1.01 ± 0.052. Further, the entries for the “TCF/Wnt firefly luciferase reporter signal” value in assay [4] and in assay [5] were 0.934 ± 0.064 and 0.872 ± 0.073, respectively.
For `CCCCOc1ccc(OCCCN2CCOCC2)cc1` the same measures were 0.904 ± 0.086, 0.976 ± 0.077, 0.975 ± 0.011, 0.993 ± 0.11 and 1.06 ± 0.014.
`CC(Cc1cccc(C(F)(F)F)c1)NCCOC(=O)c1ccccc1` (stereo not given): the cell viability in assay [1] was 0.984 ± 0.023; in assay [2] it was 0.993 ± 0.011; in assay [3], 0.955 ± 0.032. Besides, the figures for the “TCF/Wnt firefly luciferase reporter signal” value in assay [4] and in assay [5] were 1.22 ± 0.057 and 1.14 ± 0.021, respectively.
As to `CN[C@@H]1[C@H](O[C@H]2[C@H](O[C@H]3[C@H](O)[C@@H](O)[C@H](N=C(N)N)[C@@H](O)[C@@H]3N=C(N)N)O[C@@H](C)[C@]2(O)C=O)O[C@@H](CO)[C@H](O)[C@H]1O`, the values for the cell viability in assay [1], in assay [2] and in assay [3] were 0.962 ± 0.097, 0.936 ± 0.044 and 1.07 ± 0.078, respectively. For the same molecule, the “TCF/Wnt firefly luciferase reporter signal” value in assay [4] turned out to be 0.817 ± 0.0014; in assay [5] it was 0.935 ± 0.0028.
For the molecule `CC(C)c1c(C(=O)Nc2ccccc2)c(-c2ccccc2)c(-c2ccc(F)cc2)n1CC[C@@H](O)C[C@@H](O)CC(=O)O`, the cell viability in assay [1] worked out at 0.9915 ± 0.0092; in assay [2], 1 ± 0.069; in assay [3], 1.01 ± 0.076. The “TCF/Wnt firefly luciferase reporter signal” value in assay [4] came to 0.966 ± 0.09; in assay [5], 0.909 ± 0.013.
For the molecule `COc1c(N2C[C@@H]3CCCN[C@@H]3C2)c(F)cc2c(=O)c(C(=O)O)cn(C3CC3)c12`, the figures for the cell viability in assay [1], in assay [2] and in assay [3] were 0.861 ± 0.14, 1.02 and 1.02 ± 0.069, respectively. In addition, the “TCF/Wnt firefly luciferase reporter signal” value was 1.1 ± 0.042 in assay [4] and 1 ± 0.013 in assay [5].
For `C[C@]12CCC3c4ccc(OC(=O)c5ccccc5)cc4CCC3C1CCC2=O` (stereo not given in full) the same measures were 1.05 ± 0.05, 1.01 ± 0.021, 0.991 ± 0.011, 0.978 ± 0.045 and 0.989 ± 0.058.
Take `CCc1cnn2c(NCc3ccc[n+]([O-])c3)cc(N3CCCC[C@H]3CCO)nc12` [Dinaciclib]: the cell viability was 0.99 ± 0.042 in assay [1], 0.779 ± 0.069 in assay [2] and 1.32 ± 0.12 in assay [3]. In addition, the “TCF/Wnt firefly luciferase reporter signal” value is 0.57 ± 0.12 in assay [4] and 0.789 ± 0.035 in assay [5].
For the molecule `CN(Cc1cnc2nc(N)nc(N)c2n1)c1ccc(C(=O)N[C@@H](CCC(=O)O)C(=O)O)cc1`, the cell viability in assay [1] is 0.475 ± 0.1; in assay [2], 1.055 ± 0.0071; in assay [3] it was 1.1. In addition, the “TCF/Wnt firefly luciferase reporter signal” value was 0.739 ± 0.3 in assay [4] and 1.07 ± 0.064 in assay [5].
With `CC(C)CCC[C@@H](C)C1CC[C@H]2[C@@H]3CCC4CC(=O)CC[C@]4(C)[C@H]3CC[C@]12C` (stereo not given in full), the cell viability amounted to 0.999 ± 0.016 in assay [1], 1.01 ± 0.031 in assay [2] and 1.02 ± 0.021 in assay [3]. Moreover, the “TCF/Wnt firefly luciferase reporter signal” value in assay [4] worked out at 0.955 ± 0.045; in assay [5] it was 0.97 ± 0.071.
For `CCCOc1ccc2[nH]c(NC(=O)OC)nc2c1` the same measures were 0.979 ± 0.011, 1.08 ± 0.2, 1.13 ± 0.071, 0.959 ± 0.21 and 0.957 ± 0.035.
For `O=C(c1ccccc1)c1ccc2n1CCC2C(=O)O` (stereo not given) the same measures were 1.03 ± 0.095, 0.929 ± 0.16, 1 ± 0.023, 0.911 ± 0.066 and 0.924 ± 0.021.
Turning to `COc1cccc2c1C(=O)c1c(O)c3c(c(O)c1C2=O)CC(O)(C(C)O)CC3OC1CC(NC=O)C(O)C(C)O1` (stereo not given) [Baumycin C2], the cell viability in assay [1] stood at 1.02 ± 0.035; in assay [2] it was 1.005 ± 0.0071; in assay [3], 1 ± 0.036. Moreover, the “TCF/Wnt firefly luciferase reporter signal” value came out at 1.17 ± 0.12 in assay [4] and 1.05 ± 0.014 in assay [5].
The matching figures for `Clc1ccc(C(c2ccccc2Cl)C(Cl)Cl)cc1` (stereo not given): 0.937 ± 0.013, 0.895 ± 0.15, 0.981 ± 0.041, 1.11 ± 0.021 and 1.03 ± 0.17.
For `C[C@@H]([C@H]1OC(C)(C)[C@@H](O)[C@H]1O)[C@@H]1CC[C@]2(C)C3=CC[C@H]4C(C)(C)C(=O)CC[C@]4(C)[C@H]3CC[C@@]12C` the same measures were 1.1 ± 0.19, 0.998 ± 0.1, 1.07 ± 0.042, 1.01 ± 0.084 and 0.884 ± 0.065.
